Sm TGR block = blocks Schistosoma mansoni thioredoxin glutathione reductase | Q962Y6 | purified TGR, DTNB reduction, TNB absorbance 405 nm | Potency, µM (titrated, usually from 114 µM), hits mostly inhibitors | 360,000 compounds, 3% hits | AID 485364; also: nearly all actives have a fitted effect of over 60% in size
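First, TGR (20 nM dispensed) and NADPH were mixed with compound. Second, a 15 min room-temperature incubation followed. Third, further NADPH and then DTNB were added to start the reaction. Finally, TNB absorbance was monitored kinetically.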
Shiga inhibitor = inhibitors of Shiga toxin in Vero cells | Vero cells, Shiga toxin protein synthesis inhibition reporter | inhibition, % at 38.7 µM | 290,000 compounds, 9.2% hits; in the data active = inhibition mostly above about 28%, no sharp cut-off; inactive = mostly below about 43%
Pf growth 96h = P. falciparum growth inhibition at 96 hours; P. falciparum luciferase reporter growth, 96 h; 320,000 compounds, 6.9% hits; Potency, µM (top dose mostly 28.7 µM), actives largely listed as inhibitors
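Two parasite generations (96 h, 37 C, 5% CO2) of compound exposure in infected erythrocytes (0.05% parasitemia, 2% hematocrit). Luciferase-reporter P. falciparum; decreased luminescence indicates inhibited growth, aimed at apicoplast-acting delayed death.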
CHX counter = counter-screen for Shiga toxin inhibitors: cycloheximide protein synthesis inhibition | max response, % | cell reporter, cycloheximide protein synthesis inhibition counterscreen | 300,000 compounds, 12% hits | AID 2314; in the data active = max response mostly above about 13%, no sharp cut-off; inactive = mostly below about 14%; also: read at 38.3 µM for the half of the compounds with a filed dose
Pf growth 48h = inhibits P. falciparum growth in the first generation, 48 h; P. falciparum luciferase growth in erythrocytes, 48 h; Potency, µM (titrated, usually from 28.7 µM), hits mostly inhibitors; 310,000 compounds, 5.9% hits; AID 504832
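Read-out is firefly luciferase luminescence from an integrated reporter in P. falciparum, so falling signal marks reduced parasite growth. Infected erythrocytes were at 2% hematocrit and 0.1% parasitemia (final) in Albumax-supplemented RPMI 1640.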
NS1 function inh = inhibitors of influenza NS1 protein function | Potency, µM (series often up to 46.1 µM) | 270,000 compounds, 0.4% hits | AID 2326; calls by dose curve; also: actives are rising curves; nearly all actives have a fitted effect of over 50% in size
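Recovery from NS1-induced slow growth read by OD600 in budding yeast switched to galactose assay medium (pH 6.0, -URA) at 1:100 dilution. Compound 23 nl per well; the matching strain lacking NS1 serves as control.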
Each line names hits and unclear results; the compound was inactive in the other large screens. Compounds with a hit are over-represented: about 21% of the library has one in this group of screens. Unless noted, calls follow the shape of the dose curve; as a rule, active = well fitted curve in the direction sought with a large enough effect; inconclusive = small, poorly fitted or top-dose-only effect, or another doubt; inactive = no such curve, though single readings can be large; an effect the other way counts as inactive or inconclusive.

Cc1nn(CC(=O)Nc2ccc3c(c2)nc2n3CCN(C3CCCCC3)C2)c(=O)c2ccccc12	Sm TGR block 18µM, Pf growth 96h inconclusive, Pf growth 48h inconclusive
Cc1ccc(NC(=O)CCN2C(=O)C3C4CCC(C4)C3C2=O)cc1Cl (centres undefined)	CHX counter 25
CCOC(=O)C(C)N1C(=O)S/C(=C/c2cc(C)n(-c3ccncc3)c2C)C1=O (centres undefined)	Pf growth 96h 13µM, CHX counter 18, Pf growth 48h inconclusive
COc1cc(/C=N/N2CCN(c3ccccc3OC)CC2)ccc1OC(C)=O	CHX counter 19 (no result: Shiga inhibitor)
Cc1ccc(C(C(=O)NC2CCCC2)N(C(=O)Cc2cccs2)c2ccc3c(c2)OCCO3)cc1 (centres undefined)	Pf growth 96h inconclusive, Pf growth 48h 3.3µM
CNC(=S)NNC(=O)c1sccc1C	Pf growth 96h inconclusive, CHX counter 18
CCC(CC)C(=O)Nc1cccc(C(=O)Nc2nccs2)c1	Pf growth 96h inconclusive
O=C(Nc1ccccn1)C1COc2ccccc2O1 (centres undefined)	Shiga inhibitor 64.4, Pf growth 96h 5.86µM, CHX counter 31.8
COc1ccc(OC)c(C(C(=O)NC2CCCCC2)N(C(=O)c2snc(C(N)=O)c2N)c2ccccc2OC)c1 (centres undefined)	Pf growth 48h 2.62µM, NS1 function inh inconclusive
COc1ccc(-c2nc(CN3CCN(C(=O)c4ccco4)CC3)c(C)o2)c(F)c1	Sm TGR block 50µM, Pf growth 96h inconclusive, Pf growth 48h inconclusive
Cc1c(NC(=O)c2ccccc2NC(=O)c2ccccc2)cccc1C(=O)O	none
CCOc1cccc(C2/C(=C(\O)c3ccc4c(c3)OCCO4)C(=O)C(=O)N2Cc2ccncc2)c1 (centres undefined)	Pf growth 96h inconclusive
c1cncc(-c2nnc(SCc3nc4ccccc4[nH]3)o2)c1	none (no result: Pf growth 96h)
Cc1ccc(NC2(C#N)C(=O)Nc3ccccc32)cc1C (centres undefined)	Pf growth 96h inconclusive (no result: NS1 function inh)
CCOc1ccc2ncc3c(-c4ccccc4)nn(CC(=O)Nc4cccc(F)c4)c3c2c1	none (no result: Shiga inhibitor, Pf growth 96h, CHX counter, Pf growth 48h, NS1 function inh)
CCOc1cc(C(=O)Nc2ccc(S(=O)(=O)Nc3nnc(CC)s3)cc2)cc(OCC)c1OCC	Pf growth 96h inconclusive, Pf growth 48h inconclusive
CCN(CC)C(=O)c1cc(-c2ccccc2OC)on1	Shiga inhibitor 54, CHX counter 37
Cc1ccnc(NC(=O)c2ccc(NC(=O)CC3SC(N4CCCC4)=NC3=O)cc2)c1 (centres undefined)	Pf growth 96h inconclusive, Pf growth 48h inconclusive (no result: Shiga inhibitor, CHX counter, NS1 function inh)
COc1ccc(/C=N/NC(=O)c2cccnc2)cc1	Shiga inhibitor 121, CHX counter 31 (no result: Pf growth 48h)
CCCCn1c(N)c(N(CCOC)C(=O)CN(C)S(=O)(=O)c2ccc(F)cc2)c(=O)[nH]c1=O	none (no result: Shiga inhibitor, CHX counter, NS1 function inh)
Cc1c(C(=O)NC2CCCc3ccccc32)oc2ccc(S(=O)(=O)N3CCCCC3)cc12 (centres undefined)	Pf growth 96h 1.85µM, Pf growth 48h inconclusive
Cc1nn(CCCC(=O)Nc2cccc(F)c2)c(=O)c2c1sc1ccccc12	none (no result: Shiga inhibitor, Pf growth 96h, CHX counter, Pf growth 48h, NS1 function inh)
Cc1cccc(C(=O)c2c(N)sc3c2CCC(C)C3)c1 (centres undefined)	Shiga inhibitor 126, Pf growth 96h inconclusive, CHX counter 59
CNc1nc(Nc2ccc(Br)cc2)nc(N)c1[N+](=O)[O-]	Shiga inhibitor 50.9, CHX counter 23.7
O=C(Nc1ccc2c(c1)OCO2)c1cnc(Cl)c(Cl)c1	none (no result: Shiga inhibitor, CHX counter, NS1 function inh)
COc1ccc(/C=C2/N=C(SCC(=O)Nc3cc(C)on3)N(c3ccccc3)C2=O)cc1	none
Cc1ccc2oc(=O)c3cc(C(=O)Nc4cccc(C#N)c4)sc3c2c1	none (no result: Shiga inhibitor, Pf growth 96h, CHX counter, Pf growth 48h, NS1 function inh)
CCN=c1scc(C)n1/N=C/c1ccsc1	Shiga inhibitor 104.4, CHX counter 46.8
Nc1ccc2nc(CCc3ccccc3)[nH]c2c1	Shiga inhibitor 22, CHX counter 71
CCCCCC(=O)Nc1cccc(C2=NOC3(C2)C[C@@H](C(N)=O)N(C(=O)Cc2ccc([N+](=O)[O-])cc2)C3)c1 (some centres undefined)	Pf growth 96h inconclusive, Pf growth 48h inconclusive
C=C(C)[C@@H]1CC=C(CN2CCC(N3CCC(C(=O)N4CCCC4)CC3)CC2)CC1	Pf growth 48h 7.38µM
Cc1cc2c(=O)n(C)c(SCC(=O)Nc3cccc(F)c3)nc2s1	Pf growth 48h inconclusive
COc1ccccc1CNC(=O)COC(=O)c1ccc2c(=O)n3c(nc2c1)CCCCC3	none (no result: Shiga inhibitor, CHX counter, NS1 function inh)
COC(=O)c1c(-c2ccc(Cl)cc2)noc1N1CCN(c2ccccc2OC)CC1	none (no result: Shiga inhibitor, Pf growth 96h, CHX counter, Pf growth 48h, NS1 function inh)
O=C(NCc1ccc2c(c1)OCO2)Nc1ccc(F)cc1	Shiga inhibitor 44, Pf growth 96h inconclusive, CHX counter 37
COC(=O)c1c(NC(=O)CSc2nnc(Cn3nnc4ccccc43)n2C)sc(C)c1C	Sm TGR block inconclusive, Pf growth 96h 7.4µM
COCCN(C(=O)COC(=O)/C=C/c1cccc(OC)c1)c1c(N)n(CC(C)C)c(=O)[nH]c1=O	Pf growth 48h inconclusive (no result: Shiga inhibitor, CHX counter, NS1 function inh)
Cc1ccc(OCCCC(=O)Nc2ccc(S(N)(=O)=O)cc2)cc1	Pf growth 96h 15µM (no result: NS1 function inh)
CCOC(=O)C1CCN(C(=O)COc2ccc(S(=O)(=O)N3CCOCC3)cc2C)CC1	Pf growth 96h inconclusive
COC(=O)c1sccc1NC(=O)Nc1ccc(Cl)c(Cl)c1	Pf growth 96h inconclusive, CHX counter 27.3
Cc1cccn2c(=O)c(/C=C(\C#N)C(N)=O)c(N3CCN(Cc4ccc5c(c4)OCO5)CC3)nc12	Pf growth 96h 10.4µM, Pf growth 48h 9.28µM
COc1cc2c(cc1OC)CN(C(=O)CCNS(=O)(=O)c1ccc(Br)cc1)CC2	Pf growth 96h inconclusive, Pf growth 48h 9.28µM (no result: Shiga inhibitor, CHX counter, NS1 function inh)
Cc1cccc(-n2nc3c(c2NC(=O)C2CC2)CS(=O)(=O)C3)c1C	none
Clc1ncccc1-c1nnn(-c2ccccc2)n1	Shiga inhibitor 56, CHX counter 50
O=C(Cn1c(C(=O)NCc2ccco2)cc2sccc21)c1ccccc1	CHX counter 24, Pf growth 48h inconclusive
CCCCN(C)Cc1c(C(=O)N2CCc3ccccc3C2)nc2ccc(Cl)cn12	Sm TGR block 45µM, Pf growth 48h inconclusive
Cc1cccn2c(=O)c(C(=O)N3CCN(c4ccc(Cl)cc4)CC3)cnc12	none (no result: Shiga inhibitor, Pf growth 96h, CHX counter, Pf growth 48h, NS1 function inh)
CC(=O)C1=C(C)NC(SCC(=O)c2ccc(Cl)cc2)=C(C#N)C1CC(C)C (centres undefined)	Sm TGR block inconclusive, Pf growth 48h inconclusive (no result: Pf growth 96h)
COc1cccc(NC(=O)c2cccc(OC)c2OC)c1	Shiga inhibitor 125, CHX counter 70 (no result: Pf growth 96h)
CCN(CC)S(=O)(=O)c1ccc(S(=O)(=O)NCc2cccs2)cc1	Pf growth 96h 8.28µM
CCOC(=O)c1nn(-c2ccc(OC)cc2)c(=O)c2c(N)scc12	Pf growth 48h inconclusive
O=C1c2ccccc2-c2ccc(C(=O)N3CCOCC3)cc21	CHX counter 22 (no result: Pf growth 96h)
O=C(CSc1nccn1Cc1ccco1)Nc1ccc(F)cc1	none
CCOC(=O)C1=C(COC(=O)/C=C/c2ccccc2Cl)NC(=O)NC1C (centres undefined)	Shiga inhibitor 56, CHX counter 49
